Consider 16 compounds from PubChem BioAssay (EPA / NIEHS).

The target in experiment [1] is human Elastase, ELANE (gene 1991) (UniProt P08246). As to the kind of experiment: NVS_ENZ_hElastase: NovaScreen (NVS) Enzymatic Assay for human Elastase (AID 2283153). In outline: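 Concentration-response to 50 uM max, run singly for chemicals passing a threshold (e.g., 30% inhibition) in a duplicate 25 uM single-point screen. Neutrophil-derived human elastase, absorbance read-out of enzyme activity at 1.5 h; DMSO baseline.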
Sequence of human Elastase, ELANE (gene 1991) (P08246 whole entry, looked up): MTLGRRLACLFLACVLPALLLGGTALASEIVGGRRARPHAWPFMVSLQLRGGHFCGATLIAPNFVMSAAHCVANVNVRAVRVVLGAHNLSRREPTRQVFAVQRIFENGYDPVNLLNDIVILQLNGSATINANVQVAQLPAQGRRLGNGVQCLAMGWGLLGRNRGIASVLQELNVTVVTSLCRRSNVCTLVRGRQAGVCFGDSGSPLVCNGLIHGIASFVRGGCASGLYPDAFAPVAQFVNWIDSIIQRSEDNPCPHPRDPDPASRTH

The target of experiment [2] is human Esterase Plasma (ES), BCHE (gene 590) (UniProt P06276). Nature of the experiment: NVS_ENZ_hES: NovaScreen (NVS) Enzymatic Assay for human Esterase Plasma (ES) (AID 2283157). In outline: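 Human plasma-derived enzyme, cell-free, colorimetric readout at 0.25 h. Primary screen 25 uM in duplicate; hits (e.g. ≥30% inhibition) rerun singleton up to 50 uM. DMSO = negative control/baseline.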

Experiment [3] addresses human Janus Kinase 2 (Jak2), JAK2 (gene 3717) (UniProt O60674). As to the kind of experiment: NVS_ENZ_hJak2: NovaScreen (NVS) Enzymatic Assay for human Janus Kinase 2 (Jak2) (AID 2283169). In outline: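 Single-point duplicate screen at 25 uM, with hits run in concentration series to a 50 uM top dose. Substrate-product separation by mobility shift with fluorescence detection, 1 h post-dosing; DMSO baseline.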

Experiment [4] deals with human Dual Specificity Protein Phosphatase 3 (DUSP3), DUSP3 (gene 1845) (UniProt P51452). Nature of the experiment: NVS_ENZ_hDUSP3: NovaScreen (NVS) Enzymatic Assay for human Dual Specificity Protein Phosphatase 3 (DUSP3) (AID 2283152). An outline of the steps: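 Cell-free fluorescence-intensity enzyme activity assay with recombinant protein and substrate; loss of signal fitted relative to DMSO baseline. Primary screen in duplicate at 25 uM, actives then run in concentration series; measured 0 h after dosing.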

Experiment [5] addresses human MAP Kinase-Activated Protein Kinase 2 (MAPKAPK2), MAPKAPK2 (gene 9261) (UniProt P49137). As to the kind of experiment: NVS_ENZ_hMAPKAPK2: NovaScreen (NVS) Enzymatic Assay for human MAP Kinase-Activated Protein Kinase 2 (MAPKAPK2) (AID 2283178). In outline: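 Chemicals screened in duplicate at 25 uM, then to 50 uM top concentration in concentration-response, against recombinant human MAPKAPK2; substrate conversion read 1 hr post-dosing by fluorescence after electrophoretic mobility-shift separation, loss-of-signal relative to DMSO.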

The target in experiment [6] is human AKT serine/threonine Kinase 2 (AKT2), AKT2 (gene 208) (UniProt P31751). As to the kind of experiment: NVS_ENZ_hAKT2: NovaScreen (NVS) Enzymatic Assay for human AKT serine/threonine Kinase 2 (AKT2) (AID 2283141). An outline of the steps: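 Cell-free fluorescence/electrophoretic mobility shift readout of recombinant human AKT2 activity, 1 h after chemical dosing. Duplicate primary screen at 25 uM, then singleton concentration-response up to 50 uM; loss of signal versus DMSO baseline.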
Sequence of human AKT serine/threonine Kinase 2 (AKT2), AKT2 (gene 208) (P31751 whole entry, looked up): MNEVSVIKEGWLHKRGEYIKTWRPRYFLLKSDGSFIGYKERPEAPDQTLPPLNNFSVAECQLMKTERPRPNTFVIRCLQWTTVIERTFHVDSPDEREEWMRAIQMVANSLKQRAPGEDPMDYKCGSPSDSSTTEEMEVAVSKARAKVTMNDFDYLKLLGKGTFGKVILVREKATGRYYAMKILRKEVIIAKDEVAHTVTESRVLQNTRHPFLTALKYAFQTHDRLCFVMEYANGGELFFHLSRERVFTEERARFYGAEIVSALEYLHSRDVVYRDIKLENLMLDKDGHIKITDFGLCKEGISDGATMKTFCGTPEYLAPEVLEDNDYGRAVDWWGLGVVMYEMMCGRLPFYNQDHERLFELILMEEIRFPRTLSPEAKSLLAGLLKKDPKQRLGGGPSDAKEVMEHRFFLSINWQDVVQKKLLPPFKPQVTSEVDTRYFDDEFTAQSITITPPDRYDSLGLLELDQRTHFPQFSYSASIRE

The target of experiment [7] is human Casein Kinase 1-delta (CK1D), CSNK1D (gene 1453) (UniProt P48730). As to the kind of experiment: NVS_ENZ_hCK1D: NovaScreen (NVS) Enzymatic Assay for human Casein Kinase 1-delta (CK1D) (AID 2283148). In outline: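 Recombinant human CK1-delta, cell-free; fluorescent substrate with electrophoretic mobility-shift separation of product, read 1 h after dosing. Single 25 uM duplicate screen, then concentration-response up to 50 uM; loss of signal vs DMSO.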

Experiment [8] concerns the target human Colony Stimulating Factor 1 Receptor (CSF1R), CSF1R (gene 1436) (UniProt P07333). As to the kind of experiment: NVS_ENZ_hCSF1R: NovaScreen (NVS) Enzymatic Assay for human Colony Stimulating Factor 1 Receptor (CSF1R) (AID 2283150). In outline:
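Compounds screened in duplicate at 25 uM, then concentration-response (top 50 uM) for those passing threshold such as 30% inhibition; recombinant CSF1R activity measured 1 h post-dosing via fluorescent substrate/product mobility-shift separation, loss of signal versus DMSO.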

Experiment [9] addresses Glycogen synthase kinase-3 beta (Homo sapiens) (UniProt P49841). Nature of the experiment: NVS_ENZ_hGSK3b: NovaScreen (NVS) Enzymatic Assay for human Glycogen Synthase Kinase-3 beta (GSK3b) (AID 2283165). An outline of the steps:
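Recombinant enzyme with specific fluorescent substrate, 1 h, product separated by electrophoretic mobility shift. Primary duplicate screen at 25 uM; actives (e.g. 30% inhibition) followed in singleton concentration-response to 50 uM. Signal loss fitted versus DMSO.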

For experiment [10], the target named is human Ephrin type-A Receptor 1 (EphA1), EPHA1 (gene 2041) (UniProt P21709). As to the kind of experiment: NVS_ENZ_hEphA1: NovaScreen (NVS) Enzymatic Assay for human Ephrin type-A Receptor 1 (EphA1) (AID 2283158).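 Further: activity is signal loss versus DMSO meaning EphA1 kinase inhibition.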 In outline:
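Here the EphA1 protein is recombinant and the substrate fluorescent, with electrophoretic separation before fluorescence detection at 1 hour. Signal loss against DMSO defines activity; plate controls included; follow-up concentration series reach 50 uM.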

Experiment [11] deals with human Matrix Metalloproteinase-7 (MMP7), MMP7 (gene 4316) (UniProt P09237). As to the kind of experiment: NVS_ENZ_hMMP7: NovaScreen (NVS) Enzymatic Assay for human Matrix Metalloproteinase-7 (MMP7) (AID 2283183). In outline: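 Compounds first tested at 25 uM in duplicate, then at up to 50 uM in concentration series if active. Protease activity measured by fluorescence intensity 1 h after dosing, with fitting relative to DMSO.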
Sequence of human Matrix Metalloproteinase-7 (MMP7), MMP7 (gene 4316) (P09237 whole entry, looked up): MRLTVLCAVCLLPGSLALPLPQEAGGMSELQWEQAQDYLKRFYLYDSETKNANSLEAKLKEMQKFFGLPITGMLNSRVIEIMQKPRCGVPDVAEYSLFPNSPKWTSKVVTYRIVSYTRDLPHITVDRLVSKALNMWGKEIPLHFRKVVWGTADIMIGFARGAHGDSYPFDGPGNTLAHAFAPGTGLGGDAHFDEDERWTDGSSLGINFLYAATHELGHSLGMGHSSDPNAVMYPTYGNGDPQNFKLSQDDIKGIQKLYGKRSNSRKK

Experiment [12] has as its target human Insulin Receptor (InsR), INSR (gene 3643) (UniProt P06213). As to the kind of experiment: NVS_ENZ_hInsR: NovaScreen (NVS) Enzymatic Assay for human Insulin Receptor (InsR) (AID 2283168). In outline: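 Cell-free enzyme assay read 1 h post-dose by fluorescence after substrate/product mobility-shift separation. Duplicate 25 uM primary screen, then singleton concentration-response up to 50 uM for compounds passing threshold; loss of signal vs DMSO.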

Another experiment addresses CDK2 (gene 1017) (UniProt P24941). Nature of the experiment: NVS_ENZ_hCDK2: NovaScreen (NVS) Enzymatic Assay for human Cyclin-Cependent Kinase 2 (CDK2) (AID 2283144). In outline:
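Compounds screened in duplicate at 25 uM, then in singleton concentration-response to a maximum of 50 uM, against recombinant CDK2; kinase activity read 1 hr after dosing by fluorescence with mobility-shift separation of substrate and product.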

Experiment [13] deals with human Caspase 8 (CASP8), CASP8 (gene 841) (UniProt Q14790). As to the kind of experiment: NVS_ENZ_hCASP8: NovaScreen (NVS) Enzymatic Assay for human Caspase 8 (CASP8) (AID 2283146). In outline:
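The primary screen tested compounds in duplicate at a single 25 uM concentration, with actives followed up in concentration series. Activity of recombinant (E. coli) protease was measured by fluorescence 1 h post-dose, as signal loss against DMSO.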

Experiment [14] has as its target Histone deacetylase 3 (Homo sapiens) (UniProt O15379). As to the kind of experiment: NVS_ENZ_hHDAC3: NovaScreen (NVS) Enzymatic Assay for human Histone Deacetylase 3 (HDAC3) (AID 2283163). In outline:
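Cell-free enzyme format: loss of fluorescent product after mobility-shift separation, 1 h incubation, recombinant human HDAC3. Single 25 uM duplicate screen first, then concentration series to a 50 uM top for hits; DMSO as baseline.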

Inconclusive results are not listed. Calls of active or inactive are those of the source. How the source made its calls: active means hit-call score of the fitted dose curve at least 0.9, where 1 is the maximum; inconclusive means response in the unintended direction; inactive means score below 0.9.

Sequence of Glycogen synthase kinase-3 beta (Homo sapiens) (P49841 whole entry, looked up): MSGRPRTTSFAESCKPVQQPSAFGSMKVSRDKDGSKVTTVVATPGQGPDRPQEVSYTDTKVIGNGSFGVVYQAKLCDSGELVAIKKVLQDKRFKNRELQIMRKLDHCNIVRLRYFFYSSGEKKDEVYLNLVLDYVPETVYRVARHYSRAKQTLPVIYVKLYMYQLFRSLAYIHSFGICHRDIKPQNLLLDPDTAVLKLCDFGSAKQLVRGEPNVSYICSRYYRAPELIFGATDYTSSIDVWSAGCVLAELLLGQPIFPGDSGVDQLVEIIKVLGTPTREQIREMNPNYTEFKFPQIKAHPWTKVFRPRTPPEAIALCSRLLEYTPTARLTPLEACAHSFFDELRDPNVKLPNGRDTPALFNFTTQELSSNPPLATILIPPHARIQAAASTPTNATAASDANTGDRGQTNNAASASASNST
Sequence of human Ephrin type-A Receptor 1 (EphA1), EPHA1 (gene 2041) (P21709 whole entry, looked up): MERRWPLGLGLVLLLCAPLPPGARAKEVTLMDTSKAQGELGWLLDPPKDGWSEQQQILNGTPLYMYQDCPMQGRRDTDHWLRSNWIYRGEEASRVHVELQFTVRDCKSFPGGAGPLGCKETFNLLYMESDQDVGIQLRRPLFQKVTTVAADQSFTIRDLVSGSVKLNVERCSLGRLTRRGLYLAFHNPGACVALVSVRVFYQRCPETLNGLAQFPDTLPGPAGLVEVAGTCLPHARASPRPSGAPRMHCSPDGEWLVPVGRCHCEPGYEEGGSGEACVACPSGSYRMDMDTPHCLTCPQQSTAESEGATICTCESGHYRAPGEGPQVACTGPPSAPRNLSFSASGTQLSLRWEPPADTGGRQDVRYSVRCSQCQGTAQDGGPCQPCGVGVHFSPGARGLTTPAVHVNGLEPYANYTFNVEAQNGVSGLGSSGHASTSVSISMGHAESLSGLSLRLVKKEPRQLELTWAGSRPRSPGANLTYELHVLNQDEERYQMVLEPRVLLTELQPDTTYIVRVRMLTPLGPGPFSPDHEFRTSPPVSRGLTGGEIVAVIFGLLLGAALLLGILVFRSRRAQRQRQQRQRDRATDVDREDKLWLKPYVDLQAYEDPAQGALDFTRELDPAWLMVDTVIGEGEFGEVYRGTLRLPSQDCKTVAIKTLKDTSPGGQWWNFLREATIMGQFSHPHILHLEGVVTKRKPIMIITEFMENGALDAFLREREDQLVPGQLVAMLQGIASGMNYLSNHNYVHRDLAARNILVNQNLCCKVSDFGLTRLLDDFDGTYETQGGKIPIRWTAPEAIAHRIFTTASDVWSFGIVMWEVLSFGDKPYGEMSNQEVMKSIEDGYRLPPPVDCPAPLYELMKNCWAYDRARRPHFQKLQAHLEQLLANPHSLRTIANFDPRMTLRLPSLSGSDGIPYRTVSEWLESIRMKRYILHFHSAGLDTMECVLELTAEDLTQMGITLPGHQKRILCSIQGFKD
Sequence of human Janus Kinase 2 (Jak2), JAK2 (gene 3717) (O60674 whole entry, looked up): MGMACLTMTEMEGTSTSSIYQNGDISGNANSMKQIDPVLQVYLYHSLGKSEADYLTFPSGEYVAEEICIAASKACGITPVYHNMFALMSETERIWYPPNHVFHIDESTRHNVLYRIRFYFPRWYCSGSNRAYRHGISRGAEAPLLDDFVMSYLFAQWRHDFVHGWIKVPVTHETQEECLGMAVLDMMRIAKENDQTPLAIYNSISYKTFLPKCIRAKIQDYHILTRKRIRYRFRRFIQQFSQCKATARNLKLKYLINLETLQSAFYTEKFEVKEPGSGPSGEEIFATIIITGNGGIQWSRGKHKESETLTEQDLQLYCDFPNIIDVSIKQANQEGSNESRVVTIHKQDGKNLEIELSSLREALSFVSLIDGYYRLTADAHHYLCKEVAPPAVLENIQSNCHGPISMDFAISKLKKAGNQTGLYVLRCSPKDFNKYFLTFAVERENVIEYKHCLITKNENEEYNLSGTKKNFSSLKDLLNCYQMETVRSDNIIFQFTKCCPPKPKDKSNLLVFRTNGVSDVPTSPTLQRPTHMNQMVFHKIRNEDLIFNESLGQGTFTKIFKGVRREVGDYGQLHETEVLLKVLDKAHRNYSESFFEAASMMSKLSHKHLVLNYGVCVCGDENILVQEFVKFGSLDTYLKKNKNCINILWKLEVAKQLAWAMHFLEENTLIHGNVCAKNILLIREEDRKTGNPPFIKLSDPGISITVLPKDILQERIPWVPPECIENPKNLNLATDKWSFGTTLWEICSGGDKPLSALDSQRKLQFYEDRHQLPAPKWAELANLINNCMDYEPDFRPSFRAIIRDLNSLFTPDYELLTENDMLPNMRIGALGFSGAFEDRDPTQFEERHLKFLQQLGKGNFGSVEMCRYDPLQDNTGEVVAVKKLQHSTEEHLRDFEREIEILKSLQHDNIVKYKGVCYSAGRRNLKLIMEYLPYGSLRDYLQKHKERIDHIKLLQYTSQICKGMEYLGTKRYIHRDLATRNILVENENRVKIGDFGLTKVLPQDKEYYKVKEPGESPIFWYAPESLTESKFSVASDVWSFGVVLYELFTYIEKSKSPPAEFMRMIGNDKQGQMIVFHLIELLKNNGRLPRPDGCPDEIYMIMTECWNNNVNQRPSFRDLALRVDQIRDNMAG
Sequence of human Colony Stimulating Factor 1 Receptor (CSF1R), CSF1R (gene 1436) (P07333 whole entry, looked up): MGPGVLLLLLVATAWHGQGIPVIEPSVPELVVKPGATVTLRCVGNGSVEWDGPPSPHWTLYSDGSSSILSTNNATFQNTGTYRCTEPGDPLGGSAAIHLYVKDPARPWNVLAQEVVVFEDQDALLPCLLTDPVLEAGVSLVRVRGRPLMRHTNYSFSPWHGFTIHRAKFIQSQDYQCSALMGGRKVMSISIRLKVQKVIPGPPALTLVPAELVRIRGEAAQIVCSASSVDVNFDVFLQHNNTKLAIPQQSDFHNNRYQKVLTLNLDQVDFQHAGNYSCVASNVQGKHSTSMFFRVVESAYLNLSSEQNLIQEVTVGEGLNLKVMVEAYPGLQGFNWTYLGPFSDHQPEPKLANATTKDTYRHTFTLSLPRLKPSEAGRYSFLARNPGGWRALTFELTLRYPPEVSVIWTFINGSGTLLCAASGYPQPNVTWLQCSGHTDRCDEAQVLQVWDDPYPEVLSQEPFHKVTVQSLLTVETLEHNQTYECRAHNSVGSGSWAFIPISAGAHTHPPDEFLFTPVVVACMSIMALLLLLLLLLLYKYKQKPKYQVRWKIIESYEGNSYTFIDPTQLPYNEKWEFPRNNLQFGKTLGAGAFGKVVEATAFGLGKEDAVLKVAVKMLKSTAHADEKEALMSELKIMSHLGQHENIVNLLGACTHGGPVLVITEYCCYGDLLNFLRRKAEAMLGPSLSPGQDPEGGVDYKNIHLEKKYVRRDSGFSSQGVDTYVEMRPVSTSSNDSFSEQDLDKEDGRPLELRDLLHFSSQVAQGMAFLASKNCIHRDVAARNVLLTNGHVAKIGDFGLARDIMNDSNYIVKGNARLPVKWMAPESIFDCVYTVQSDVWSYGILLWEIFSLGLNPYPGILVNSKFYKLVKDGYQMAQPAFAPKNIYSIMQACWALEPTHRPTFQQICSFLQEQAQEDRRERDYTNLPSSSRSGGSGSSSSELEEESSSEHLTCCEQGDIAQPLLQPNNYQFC
Sequence of human Caspase 8 (CASP8), CASP8 (gene 841) (Q14790 whole entry, looked up): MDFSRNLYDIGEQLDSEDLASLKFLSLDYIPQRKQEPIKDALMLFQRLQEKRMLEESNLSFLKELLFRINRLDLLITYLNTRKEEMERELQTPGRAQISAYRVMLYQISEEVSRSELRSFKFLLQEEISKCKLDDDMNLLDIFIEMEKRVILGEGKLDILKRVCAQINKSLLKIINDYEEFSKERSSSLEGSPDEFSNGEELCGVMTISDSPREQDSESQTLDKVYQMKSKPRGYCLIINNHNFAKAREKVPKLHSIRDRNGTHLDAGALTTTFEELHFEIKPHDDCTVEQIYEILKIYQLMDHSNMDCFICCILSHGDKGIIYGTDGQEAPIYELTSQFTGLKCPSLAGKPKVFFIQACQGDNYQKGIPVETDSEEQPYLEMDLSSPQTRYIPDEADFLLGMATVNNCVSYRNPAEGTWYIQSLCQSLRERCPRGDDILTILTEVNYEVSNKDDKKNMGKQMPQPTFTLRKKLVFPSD

Broadly, the AC50 is the concentration giving half of the maximal activity seen. `Nc1nc(N)c2nc(CNc3ccc(C(=O)N[C@@H](CCC(=O)O)C(=O)O)cc3)cnc2n1`: the compound was classed as inactive in experiment [1] and in experiment [2]. Also, the half-maximal activity concentration (AC50) in experiment [3] is 21.9 µM (active).
With `COc1cc(-c2nc(NC(=O)c3cc4cc(C)cc(C)c4n3CC(=O)O)sc2CCC2CCCCC2)c(OC)cc1Cl`, the AC50 in experiment [4] is 1.23 µM (active); in experiment [1], 5.61 µM (active); in [5], 6.49 µM (active).
As to `O=C(OCCCCCOC(=O)c1ccccc1)c1ccccc1`, the compound was classed as inactive in experiment [6], in experiment [7], in experiment [8] and in [9].
For `Cc1ccc2ncccc2c1`, the compound was called inactive in [6]. Further, the AC50 in [7] was 4.96 µM (active).
Turning to `CCCCCC(=O)O`, the outcome in experiment [6] was inactive.
Take `Cc1oc(-c2ccccc2)nc1CCOc1cccc2c1ccn2CCC(=O)O`: the concentration at half-maximal activity (AC50) in experiment [1] is 11.9 µM (active). The compound was called inactive in experiment [10], in experiment [3] and in experiment [11].
Turning to `Cc1cccc(Nc2cc(Cl)nc(SCC(=O)O)n2)c1C`, the outcome in experiment [1] was inactive.
In the case of `Oc1ccc2c(c1)OC[C@@H](N1CCC(O)(c3ccc(F)cc3)CC1)[C@H]2O`, the outcome in experiment [4] was inactive.
As for `COc1cc(C=O)ccc1O`, the compound was called inactive in experiment [1], in experiment [10] and in experiment [12].
`FC(F)(F)C(F)(F)C(F)(F)C(F)(F)C(F)(F)C(F)(F)CCI`: the compound was called inactive (with CDK2 (gene 1017); in [13]; in experiment [8]; in experiment [2]; in experiment [10]; in experiment [9]). The compound was called inactive in experiment [3].
Turning to `O=c1c(O)c(-c2ccc(O)c(O)c2)oc2cc(O)cc(O)c12`, the compound was classed as inactive in experiment [6], in [1] and in experiment [14]. For the same compound, the concentration at half-maximal activity (AC50) in experiment [9] was 0.073 µM (active).
On to `CCc1c(C(=O)NN2CCCCC2)nn(-c2ccc(Cl)cc2Cl)c1-c1ccc(Br)cc1`, for which the compound was called inactive in experiment [8], in experiment [1], in [9] and in experiment [12].
Take `CC1(C)NC(=O)NC1=O`: the call in experiment [6] was inactive.
With `CCOc1ccc2c(c1)C(C)=CC(C)(C)N2`, in experiment [8], the half-maximal activity concentration (AC50) is 25 µM (active). The call in experiment [9] was inactive.
For the compound `CNC(=O)[C@H]1O[C@@H](n2cnc3c(NCc4cc(Cl)ccc4OCc4cc(C)no4)ncnc32)[C@H](O)[C@@H]1N`, the result in experiment [13] and in experiment [11] was inactive.
With `CC1(C)CC(N=C=O)CC(C)(CN=C=O)C1` (centres undefined), the half-maximal activity concentration (AC50) in experiment [6] is 6.21 µM (active). Moreover, the compound was called inactive in experiment [13].
